# PNC assembly inh – blocks assembly of the perinucleolar compartment | PC3M PTB-GFP, PNC prevalence imaging, 16 h; active compounds read low | activity change (PNC), negative = inhibition, % at 10 µM | hit rate 3.1% among 140,000 | AID 2417;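 active = readout at or below -70, meaning at least 70% loss of cells showing the perinucleolar compartment, a nuclear body marking cancer cells; inconclusive = readout between -30 and a set limit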
#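 Read-out is percentage of cells bearing a perinucleolar compartment, from automated 20x imaging of fixed, Hoechst-stained PC3M PTB-GFP cells. Cells were seeded 4 h, then exposed 16 h to compound (23 nl of library stock) in duplicate plates.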
# HPGD inh – HPGD (human) dehydrogenase inhibition; P15428; purified HPGD, NADH fluorescence kinetic, PGE2 substrate; Potency, µM, actives largely listed as inhibitors; hit rate 4.3% among 150,000; AID 894
# Target sequence (P15428 whole entry, looked up): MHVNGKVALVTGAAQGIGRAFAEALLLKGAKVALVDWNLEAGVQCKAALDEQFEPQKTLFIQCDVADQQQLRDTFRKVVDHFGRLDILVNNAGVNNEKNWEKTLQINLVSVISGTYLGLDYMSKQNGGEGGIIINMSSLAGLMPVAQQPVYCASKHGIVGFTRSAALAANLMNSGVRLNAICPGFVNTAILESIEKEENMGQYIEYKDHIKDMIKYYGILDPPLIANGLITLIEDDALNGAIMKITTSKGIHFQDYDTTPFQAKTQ
#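 NADH formation kinetics: reaction with 30 uM PGE2 and 1 mM NAD+ (final), 20 nM enzyme, Tris-HCl pH 8 with Tween 20, after 15 min compound preincubation at room temperature. Fluorescence change, last versus first of five reads.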
# ALDH1A1 inh – ALDH1A1 (human) enzyme inhibition. P00352. Purified ALDH1A1, NADH fluorescence, propionaldehyde substrate. Potency, µM (doses to about 75.3 µM), usual class: inhibitors. hit rate 7.3% among 220,000. AID 1030
# KinaseGlo FLuc – Kinase-Glo luciferase inhibition (counter-screen). Q27757. Kinase-Glo luciferase, ATP luminescence, 8 min. Potency, µM (doses to about 38.3 µM), actives largely listed as inhibitors. hit rate 0.28% among 200,000. AID 1379; active = well fitted inhibition curve with a large enough effect; inconclusive = small, poorly fitted or top-dose-only effect; note: nearly all actives have a fitted effect of over 60% in size
#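 Luminescence was the read-out, taken after 8-minute incubation at ambient temperature. Luciferase turned over luciferin with 10 uM ATP in imidazole pH 7.2 buffer containing KCl, MgCl2, Tween 20 and BSA.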
# LMNA splice mod – changes lamin A minigene splicing in HeLa cells; HeLa LMNA splicing GFP/RFP minigene ratio, 48 h; Potency, µM (series often up to 46.1 µM), actives largely listed as inhibitors; hit rate 0.01% among 200,000; active = well fitted inhibition curve with a large enough effect in the signal ratio, with a control signal flat, not every such curve was filed as active; inconclusive = small, poorly fitted or top-dose-only effect, or effect the other way, or a change in a side signal; the % refers to the signal ratio
#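 Read-out is the ratio of GFP to DsRed2 object intensity, acquired by 488 nm laser-scanning cytometry on HeLa lamin A-EGFP minigene reporter cells. Compound incubation 48 hrs at 37 °C in Opti-MEM with 2% FBS; DMSO 0.5% final.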
# A number is an active result; n = inactive; u = inconclusive; x = no result shown; [ ] = another dose, or the depositor's remark. Compounds with a hit are over-represented: about 10% of the library has one in this group of screens. Unless noted, calls come from the whole dose curve; as a rule, active = well fitted inhibition curve with a large enough effect (not every such curve was filed as active); inconclusive = small, poorly fitted or top-dose-only effect, or another doubt; inactive = no such curve, though single readings can be large or run the other way.
SMILES,PNC assembly inh,HPGD inh,ALDH1A1 inh,KinaseGlo FLuc,LMNA splice mod
Cc1noc(C)c1COC(=O)c1cnc(Cl)c(Cl)c1,x,x,0.562µM,n,n
CC1=CC(C)(C)Nc2ccc(OS(=O)(=O)c3ccc(C)cc3)cc21,n,u,1.1µM,n,u
COc1ccc(NC(=O)[C@@H](NC(N)=O)C(C)C)cc1Cl,x,x,n,n,u
COc1ccc(C(=O)CCN2CCN(c3ccccc3F)CC2)cc1,x,x,0.13µM,n,x
O=C(Cc1cccc([N+](=O)[O-])c1)NCc1nc2cccnc2n1Cc1ccc(F)cc1,x,x,x,x,n
Cc1ccc2[nH]c3c(c2c1)CCCC3C(N)=O (stereo not drawn),n,n,n,n,n
Cc1cc(=O)[nH]c2nnc(SCc3ccc(Cl)c(Cl)c3)n12,x,x,x,x,n
CC/C=C\C/C=C\C/C=C\C/C=C\C/C=C\CCCCCC(=O)O,x,n,n,n,x
COc1ccccc1C1CC(=O)Oc2c(C(C)C)ccc(C)c21 (stereo not drawn),x,n,n,n,x
CCC(=O)Nc1nnc(S(=O)(=O)N2c3ccccc3CC2C)s1 (stereo not drawn),x,x,x,x,n
CCCCC(=O)O[C@]1(C(=O)CO)[C@H](C)C[C@H]2[C@@H]3CCC4=CC(=O)C=C[C@]4(C)[C@@]3(F)[C@@H](O)C[C@@]21C,x,n,n,n,x
Cc1cccc(/C(N)=N/OC(=O)c2cccs2)c1,n,20µM,n,2.5µM,n[0.0737 µM]
COC(=O)c1ccc(C(NC(=O)OCc2ccccc2)/C(=C/[C@@H](C)C(=O)NCc2nc3ccccc3s2)c2cccnc2)cc1 (stereo partly drawn),x,n,n,n,x
Cc1cc(NC(=O)CSc2nnc(-c3ccc(Br)o3)n2Cc2ccccc2)no1,n,n,u,n,u
O=C(c1cnccn1)N1CCC[C@@]2(CCN(Cc3ccccc3)C2)C1,x,n,n,n,x
O=C(O)c1ccccc1C(=O)Nc1ccc(-c2csc(-c3ccccc3)n2)cc1,-98,u,u,n,n
Oc1ccc(Nc2nc(-c3ccc(O)cc3)cs2)cc1,n,u,22.4µM,n,u
CCOc1ccc(S(=O)(=O)N/N=C(\C)Cc2ccc(OC)cc2)cc1,x,x,2.8µM,n,n
COC(=O)Cc1cc(=O)n(-c2nc3ccccc3[nH]2)[nH]1,-100,n,n,n,n
CCn1c(SCC(=O)Nc2sc3c(c2C#N)CCCC3)nnc1-c1ccncc1,n,n,18µM,n,n
CNC(=O)c1sc(-c2ccc(Cl)cc2)nc1C,-90,n,n,n,n
COc1cccc(NC(=O)CSc2ncnc3c2cnn3Cc2ccccc2)c1,n,n,u,n,n
CCCCCC(=O)N(CN1C(=O)CCC1=O)c1ccccc1,n,n,n,n,n
O=C(c1c[nH]c(C(=O)C(Cl)(Cl)Cl)c1)c1ccc(F)cc1Cl,x,x,1µM,n,u
COc1ccc(CCN2C(=O)c3cccc4c(C(=O)N5CCCCC5)ccc(c34)C2=O)cc1OC,n,13µM,10µM,n,u
SMILES,PNC assembly inh,HPGD inh,ALDH1A1 inh,KinaseGlo FLuc,LMNA splice mod
Cc1cc2n(n1)CCCN2C(=O)Nc1cccc(C)c1C,x,x,x,x,n
O=C(N/N=C/C1C(c2ccccc2)C1(Cl)Cl)c1cccc(Br)c1 (stereo not drawn),n,n,11µM,n,n
O=c1ccsn1Cc1ccccc1,n,20µM,u,n,n
CCC(=O)NCCNc1ccc([N+](=O)[O-])cn1,-80.7,n,n,n,n
O=C(COC(=O)c1ccc([N+](=O)[O-])o1)Nc1cccc(S(=O)(=O)N2CCOCC2)c1,u,n,1µM,n,n
CN(C)CCNC(=O)/C=C/c1cn(-c2ccccc2)nc1-c1cc2ccccc2oc1=O,x,x,u,n,u
COC(=O)c1cn(C(=O)c2ccc(Br)o2)c2ccccc12,u,n,32µM,n,n
O=C(O)C1CCCN(S(=O)(=O)c2cccs2)C1 (stereo not drawn),-100.0,n,n,n,n
O=C1CN(C(=O)COc2ccccc2F)c2ccccc2N1,n,n,18µM,n,n
CS(=O)(=O)N1CCC2(CCN(C(c3ccccc3)c3ccccc3)CC2)CC1,x,n,n,n,x
COCCNC(=O)c1csc2c1CCCC2,u,16µM,n,n,n
Cc1cccc(N=Cc2[nH]c3ccc(Br)c(Cl)c3c2O)c1,n,14µM,4.5µM,n,n
CC(NC(=O)c1ccccc1NC(=O)c1ccco1)c1ccccc1 (stereo not drawn),n,n,n,n,n
CN(C)c1ccc(/C=N/n2c(COc3ccccc3)n[nH]c2=S)cc1,n,13µM,25µM,n,n
CC1CCN(S(=O)(=O)c2ccc3c(c2)N(CC(=O)NC(C)C)C(=O)CO3)CC1,x,x,x,x,n
CCC(=O)Nc1ccc2nc(SCCOc3ccc(C)cc3)sc2c1,x,x,x,x,n
CCCC[n+]1c(-c2ccc(Cl)cc2Cl)csc1Nc1ccccc1,u,n,n,n,n
CNC(=S)N1CCN(c2ccc([N+](=O)[O-])cc2)CC1,n,n,u,n,n
O=C(NNc1c2ccccc2nc2ccccc12)c1ccccc1O,n,n,n,n,17.8µM
O=C(NCc1ccc(N2CCCC2=O)cc1)c1ccc(F)cc1,x,x,n,n,u
CCOc1ccc(NC(=S)N(Cc2ccc(N(C)C)cc2)Cc2ccco2)cc1,n,n,8.91µM,n,n
CCOC(=O)c1ccc(S(=O)(=O)Nc2nc3cc(S(=O)(=O)NC4=NCCCCC4)ccc3s2)cc1,x,x,25µM,n,n
COc1ccc(OC)c(S(=O)(=O)Nc2ccc(O)c3ccccc23)c1,u,3.16µM,3.55µM,n,u
CCN1C(=O)CC(N2CCOCC2)C1=O (stereo not drawn),n,n,n,n,n
CC(C)(C)c1ccc(/C=N/Nc2ccc(C(=O)O)cc2)cc1,n,14µM,n,n,n
SMILES,PNC assembly inh,HPGD inh,ALDH1A1 inh,KinaseGlo FLuc,LMNA splice mod
Cc1ccccc1OCCNC(=S)Nc1ccccc1,n,n,n,n,n
CC(C)(C)C(=O)N1CCN(c2ccc([N+](=O)[O-])c(NCc3cccnc3)c2)CC1,x,x,u,n,n
CCCn1c(SCC(=O)c2ccc3c(c2)NC(=O)CO3)nc2ccccc21,n,n,3.16µM,n,u
O=[N+]([O-])c1cccc(Cl)c1Cl,x,n,n,x,x
CC(C)CC(C(=O)NCc1ccc(F)cc1)N1Cc2ccccc2C1=O (stereo not drawn),x,x,x,x,n
O=C(COc1ccccc1)NCCSCc1ccco1,u,22µM,u,n,n
CCN(CC)CC(O)COc1ccccc1C(=O)CCc1ccccc1 (stereo not drawn),-86,x,n,x,n
CCOC(=O)c1ccc(CN(Cc2ccccc2C)S(=O)(=O)c2ccc(F)c(C(=O)Nc3cccc(OC)c3)c2)cc1,x,x,x,x,n

# Screening data: PubChem, National Center for Advancing Translational Sciences (NCATS)
